Experimental data reported in PubChem BioAssay (NCI).
The panel holds about 83,000 compounds, 20% with a hit somewhere; the sample as a whole holds those more often.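 How to read the values: 0–100, growth inhibition (40 = 60% inhibited); 0, no net growth; -100 to 0, cell death (-40 = 40% of starting cells died; -100 = all dead).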 Activity calls are given as the source filed them. The calls were made as follows: active = growth percent below 10; inactive = the rest.

Experiments:
Assay in all cases: NCI-60 one-dose screen, 48 h (100 = growth as untreated, 0 = no growth, -100 = all killed)
[1] = tested on: SK-MEL-2 melanoma; settings: 10 µM unless noted
[2] = tested on: EKVX NSCLC; settings: 10 µM unless noted
[3] = tested on: SN12C renal; settings: 10 µM unless noted
[4] = tested on: UO-31 renal; settings: 10 µM unless noted
[5] = tested on: TK-10 renal; settings: 10 µM unless noted
[6] = tested on: ACHN renal; settings: 10 µM unless noted
[7] = tested on: A498 renal; settings: 10 µM
[8] = tested on: HL-60(TB) leukemia; settings: 10 µM unless noted
[9] = tested on: CCRF-CEM leukemia; settings: 10 µM unless noted
[10] = tested on: MOLT-4 leukemia; settings: 10 µM unless noted
[11] = tested on: SR leukemia; settings: 10 µM unless noted
[12] = tested on: RPMI-8226 leukemia; settings: 10 µM unless noted
[13] = tested on: OVCAR-8 ovarian; settings: 10 µM unless noted
[14] = tested on: OVCAR-5 ovarian; settings: 10 µM unless noted
[15] = tested on: OVCAR-4 ovarian; settings: 10 µM unless noted
[16] = tested on: SK-OV-3 ovarian; settings: 10 µM unless noted
[17] = tested on: IGROV1 ovarian; settings: 10 µM unless noted
[18] = tested on: OVCAR-3 ovarian; settings: 10 µM unless noted
[19] = tested on: HS 578T breast; settings: 10 µM unless noted

Measured: growth

Cc1cc(-c2nc3cc(F)ccc3[se]2)cc(F)c1N
inactive: [1] 101% | [2] 66.4% | [3] 95.5% | [4] 55.8% | [5] 57.6% | [6] 79% | [7] 74.8% | [8] 87.2% | [9] 85.2% | [10] 83.6% | [11] 23.9% | [12] 66.8% | [13] 104% | [14] 51.2% | [15] 63.3% | [16] 73.6% | [17] 37.3% | [18] 87.2% | [19] 102%

COC(=O)[C@@]1(C)CC[C@]2(C)CC[C@]3(C)C4=CC=C5C(=CC(=O)C(O)=C5C)[C@]4(C)CC[C@@]3(C)[C@@H]2C1
active: [1] -87.6% | [2] -77.8% | [3] -88.2% | [4] -99.4% | [5] -95.7% | [6] -100% | [7] -97.9% | [8] -53.1% | [9] -41.2% | [10] -43.3% | [11] -46.7% | [12] -26.7% | [13] -72.9% | [14] -93.1% | [15] -95% | [16] -97.6% | [17] -77.4% | [18] -92.1% | [19] -41.6%

O=[N+]([O-])c1cc(I)cc([N+](=O)[O-])c1
inactive: [1] 96.8% | [2] 99.9% | [3] 103% | [4] 108% | [5] 117% | [6] 121% | [7] 111% | [8] 125% | [9] 100% | [10] 97.1% | [11] 104% | [12] 101% | [13] 108% | [14] 119% | [15] 79.4% | [16] 125% | [17] 108% | [18] 107% | [19] 122%

COc1ccc(O)c(CNC(=O)CN2CCCC2=O)c1
inactive: [1] 103% | [2] 100% | [3] 97.6% | [4] 98.7% | [5] 105% | [6] 99.7% | [7] 93.6% | [8] 142% | [9] 26.4% | [10] 101% | [11] 98.5% | [12] 99.4% | [13] 106% | [14] 95.1% | [15] 103% | [16] 112% | [17] 104% | [18] 103% | [19] 94%

Nc1ccc(-c2nc3cc(F)ccc3[se]2)cc1F
inactive: [1] 97.7% | [2] 49.2% | [3] 83% | [4] 38.5% | [5] 43.6% | [6] 30.3% | [7] 13.5% | [8] 64.9% | [9] 44.8% | [10] 63.5% | [11] 15.5% | [12] 63.2% | [13] 92.3% | [14] 47.9% | [15] 65.8% | [16] 55.1% | [17] 38.7% | [18] 81% | [19] 103%

CCOC(=O)CCN(C)C1=Nc2ccc(Cl)cc2C(c2ccccc2)=[N+]([O-])C1
inactive: [1] 93.5% | [2] 102% | [3] 98.5% | [4] 78.6% | [5] 91.4% | [6] 110% | [7] 71.8% | [8] 91.3% | [9] 99.6% | [10] 94.1% | [11] 85.8% | [12] 106% | [13] 101% | [14] 109% | [15] 99.4% | [16] 106% | [17] 107% | [18] 110% | [19] 96%

CC(=O)O[C@H](C[C@H](C(C)C)N(C)C(=O)[C@@H](NC(=O)[C@H]1CCCCN1C)C(C)C)c1nc(C(=O)N[C@@H](Cc2ccccc2)C[C@H](C)C(=O)O)c(C)s1
active: [7] -8.24% | [8] -8.97% | [11] 7.46% | [16] 6.87%
inactive: [1] 61.5% | [2] 40.9% | [3] 34.6% | [4] 58.9% | [5] 36.9% | [6] 26.6% | [9] 10.8% | [10] 20.7% | [12] 25.1% | [13] 20.1% | [14] 31% | [15] 50.6% | [17] 31.1% | [18] 12.5% | [19] 21.1%
